Source: PubChem BioAssay (Tox21)
Inconclusive results are not listed. Where a call stands in place of a potency, no number is given. Unmarked numbers belong to inactive results. Calls of active or inactive are those of the source. The call rests on the fitted dose curve.

Biological target: Muscarinic acetylcholine receptor M1 (Homo sapiens) (UniProt P11229)
Experiment: Cholinergic receptor muscarinic 1 (CHRM1) small molecule antagonists, cell-based qHTS assay (AID 1963588); further: nearly all actives have a fitted effect of over 40% in size
Details: CHRM1-CHO antagonist mode, calcium flux fluorescence; series mostly up to 61.5 µM
From the text: National Center for Advancing Translational Sciences [NCATS]
Division of Preclinical Innovation [DPI]
U.S. Environmental Protection Agency [EPA]
National Institutes of Environmental Health Sciences [NIEHS]
National Toxicology Program [NTP]
U.S. Food and Drug Administration [FDA]
The CHRM1 is a muscarinic receptor. This receptor plays a crucial role in learning and memory processes and has long been identified as a promising therapeutic target for the improvement of cognitive decline in Alzheimer's disease (AD). The CHRM1-CHO cell line stably expressing human muscarinic acetylcholine receptor M1 (CHRM1) can be used for screening agonists and antagonists of interactions between CHRM1 and its ligands. The CHRM1-CHO Calcium Flux Assay is a homogeneous fluorescence-based assay for detecting the intracellular calcium level using FDSS kinetic plate reader system.
Tox21 Assay Protocol Summary:
CHRM1-CHO cells were dispensed at 1000 cells/3uL/well in 1536-well black-clear bottom plates using a Multidrop Dispenser. After the assay plates were incubated at a 37 C/5% CO2 incubator for 18 h, 3 uL of Dye Loading Buffer was transferred to the assay plate by a Flying Reagent Dispenser. The assay plates were incubated at 37 C for 1h. For antagonist mode, 23 nL of compounds dissolved in DMSO, positive controls or DMSO only was transferred to the assay plate by a pin tool. After 5 min incubation at room temperature, 1.5 uL of acetylcholine at 50nM was added to each well. The fluorescence intensity in the plates was measured using FDSS 7000EX kinetic plate reader for 3 min at 1 sec intervals. Each test compound was measured at 15 concentrations in three independent runs.
Potency means the concentration at half of the fitted maximal effect.

Chain of Muscarinic acetylcholine receptor M1 (Homo sapiens) (P11229 whole entry, looked up): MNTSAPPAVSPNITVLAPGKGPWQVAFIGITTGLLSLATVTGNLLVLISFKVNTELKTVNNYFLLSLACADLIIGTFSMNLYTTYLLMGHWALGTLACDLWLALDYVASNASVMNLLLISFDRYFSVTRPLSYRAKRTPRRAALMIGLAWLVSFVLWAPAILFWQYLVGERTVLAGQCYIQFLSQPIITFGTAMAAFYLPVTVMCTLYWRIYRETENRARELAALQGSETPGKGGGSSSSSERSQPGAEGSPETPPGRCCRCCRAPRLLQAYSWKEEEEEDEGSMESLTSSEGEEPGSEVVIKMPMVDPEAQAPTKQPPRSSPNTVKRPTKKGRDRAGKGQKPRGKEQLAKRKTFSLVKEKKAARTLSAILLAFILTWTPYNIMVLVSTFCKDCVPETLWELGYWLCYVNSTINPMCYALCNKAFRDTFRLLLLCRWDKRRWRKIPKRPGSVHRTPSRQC

| Structure (SMILES) | Potency | activity, negative = inhibition |
| --- | --- | --- |
| OCCN(CCO)c1ccccc1 | inactive | – |
| CC(C(=O)O)c1ccc(/C=C2\CCCCC2=O)cc1 (stereo not given) | inactive | – |
| COc1cc2c(cc1OC)C(C(C(=O)N(CCc1ccc(OC)c(OC)c1OC)CCc1ccc(OC)c(OC)c1OC)c1ccccc1)=NCC2 (stereo not given) | inactive | – |
| O=C1CCCc2c(O)cccc21 | 0.163 µM (active) | – |
| O=CN1CCOCC1 | inactive | – |
| CSc1cnc(C)cn1 | inactive | – |
| CO[Si](CCCn1c(=O)n(CCC[Si](OC)(OC)OC)c(=O)n(CCC[Si](OC)(OC)OC)c1=O)(OC)OC | inactive | – |
| CCCCCCCCCOC(C)=O | inactive | – |
| Cc1cccn2c(=O)c(-c3nnn[nH]3)cnc12 | – | -2.73% [at 12.6 µM] |
| CN1Cc2cc(C(=O)N3CCC(C4CCNCC4)CC3)ccc2NC(CC(=O)O)C1=O (stereo not given) | 1.3 µM (active) | – |
| CC(CO)(CO)C(=O)O | inactive | – |
| CCc1ccc(CC)cc1 | inactive | – |
| OC[C@H]1O[C@@H](O[C@@H]2[C@@H](CO)O[C@](O)(CO)[C@H]2O)[C@H](O)[C@@H](O)[C@H]1O | inactive | – |
| C=CC(=O)OCC(CO)(COCC(COC(=O)C=C)(COC(=O)C=C)COC(=O)C=C)COC(=O)C=C | inactive | – |
| CCOC(=N)CC(=O)OCC | inactive | – |
| Cc1nc2n(c(=O)c1CCN1CCC(c3noc4cc(F)ccc34)CC1)CCC[C@H]2O | 4.48 µM (active) | – |
| Cc1c(N)cccc1[N+](=O)[O-] | inactive | – |
| Oc1ccc(C(O)CNCCCCCCNCC(O)c2ccc(O)c(O)c2)cc1O (stereo not given) | inactive | – |
| CC(N)C(=O)OC(C)(C)Cc1ccc(Cl)cc1 (stereo not given) | inactive | – |
| CCCCN1CCCC1C(=O)Nc1c(C)cc(C)cc1C (stereo not given) | inactive | – |

| Structure (SMILES) | Potency | activity, negative = inhibition |
| --- | --- | --- |
| C/C(=C(\CCOP(=O)(O)O)SC(=O)c1ccccc1)N(C=O)Cc1cnc(C)nc1N | – | 1.74% [at 5.58 µM] |
| CC(C)=CCC/C(C)=C/CC/C(C)=C/C(=O)OCC(=O)[C@@]1(O)CC[C@H]2[C@@H]3CCC4=CC(=O)C=C[C@]4(C)[C@H]3[C@@H](O)C[C@@]21C | inactive | – |
| c1ccc(CC2=NCCN2)cc1 | inactive | – |
| NS(=O)(=O)c1cc2c(cc1Cl)CN(C1CCCCC1)C2=O | inactive | – |
| CCc1cccc(C)c1N(C(=O)CS(=O)(=O)O)C(C)COC (stereo not given) | inactive | – |
| O=C(O)c1ccc(Cl)cc1Cl | inactive | – |
| O=C1c2ccccc2C(=O)C1c1ccc(Br)cc1 | inactive | – |
| CN(C)CCCCl | inactive | – |
| CC(C)OC(=O)c1ccccc1 | inactive | – |
| CCCCCC[C@@H](CCC)C(=O)O | inactive | – |
| Cc1ccc(CCn2c3c(c4cc(Cl)ccc42)CN(C)CC3)cn1 | inactive | – |
| CC1=NC(C)OC1C (stereo not given) | inactive | – |
| O=C(Nc1ccc2c(O)c(N=Nc3ccc(N=Nc4ccc(S(=O)(=O)O)cc4)cc3)c(S(=O)(=O)O)cc2c1)c1ccccc1 | inactive | – |
| CCC(=O)O[C@]1(C(=O)SCF)[C@H](C)C[C@H]2[C@@H]3C[C@H](F)C4=CC(=O)C=C[C@]4(C)[C@@]3(F)[C@@H](O)C[C@@]21C | inactive | – |
| COC(=O)c1cccc(Cl)c1 | inactive | – |
| C[C@H](N)[C@H](O)c1cccc(O)c1 | inactive | – |
| O=C(O)Cn1c(C(=O)Nc2nc(-c3ccccc3Cl)cs2)cc2ccccc21 | inactive | – |
| CC(C)SCc1ccco1 | inactive | – |
| Nc1ccc2cc(S(=O)(=O)O)ccc2c1 | inactive | – |
| Clc1ccc(C(Cn2ccnc2)OCc2c(Cl)cccc2Cl)c(Cl)c1 (stereo not given) | 11.6 µM (active) | – |
